Laboratory results taken from paper PMC7862700, “An all-to-all approach to the identification of sequence-specific readers for epigenetic DNA modifications on cytosine”.

What was measured:
Experiment in all cases: DAPPL (digital affinity profiling via proximity ligation, sequencing); 10 mM Tris-HCl pH 7.5, 50 mM NaCl, 1 mM DTT, 4% glycerol, room temperature, 30 min; GST-TFs on glutathione beads, 16-mer random dsDNA library, 0.1% formaldehyde crosslink after washing; high values mean tight binding
Conditions in all cases: protein: recombinant; tags: N-terminal GST; dsDNA, one strand shown
SPIC = molecular target: T1, SPIC (Homo sapiens, UniProt Q8N5J4 1-248)
T1 sequence: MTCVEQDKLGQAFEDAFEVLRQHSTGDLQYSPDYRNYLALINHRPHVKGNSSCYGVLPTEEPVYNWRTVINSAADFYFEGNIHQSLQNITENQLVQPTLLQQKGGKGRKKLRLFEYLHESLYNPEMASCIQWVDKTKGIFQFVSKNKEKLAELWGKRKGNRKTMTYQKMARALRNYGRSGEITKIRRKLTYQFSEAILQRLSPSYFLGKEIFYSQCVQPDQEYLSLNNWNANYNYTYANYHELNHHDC
Summary of the method: (§1)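 In yeast, human transcription factors were expressed with a GST fusion, then pulled down on glutathione beads and given DNA barcodes. Pooled with a tag-only sample, they were exposed to 200 nmole of a 16-mer random double-stranded DNA library (Tris/NaCl/DTT/glycerol buffer, room temperature, 30 min), washed, crosslinked with 0.1% formaldehyde, proximity-ligated using BsaI/T4 ligase for 1 h at 37 °C, PCR-amplified and read on an Illumina NextSeq500. Each hexamer's frequency of reads for a factor, divided by the matching frequency for the tag-only sample, gives the binding signal.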

CRX = CRX (Homo sapiens, UniProt O43186 1-299)
Summary of the method: as §1

ETV3L = molecular target: T2, ETV3L (Homo sapiens, UniProt Q6ZN32 1-361)
T2 sequence: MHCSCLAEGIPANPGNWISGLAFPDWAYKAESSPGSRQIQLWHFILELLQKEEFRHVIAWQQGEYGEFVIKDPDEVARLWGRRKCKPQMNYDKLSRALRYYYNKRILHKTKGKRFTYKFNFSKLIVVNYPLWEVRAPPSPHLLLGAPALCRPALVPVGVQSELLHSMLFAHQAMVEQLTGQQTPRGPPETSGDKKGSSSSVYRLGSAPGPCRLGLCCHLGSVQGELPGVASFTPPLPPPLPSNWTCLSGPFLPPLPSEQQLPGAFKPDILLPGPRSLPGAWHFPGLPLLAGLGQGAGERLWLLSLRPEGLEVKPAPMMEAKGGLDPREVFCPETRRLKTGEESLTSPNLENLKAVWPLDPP
Summary of the method: as §1

GABPA = molecular target: T3, GABPA (Homo sapiens, UniProt Q06546 1-454)
T3 sequence: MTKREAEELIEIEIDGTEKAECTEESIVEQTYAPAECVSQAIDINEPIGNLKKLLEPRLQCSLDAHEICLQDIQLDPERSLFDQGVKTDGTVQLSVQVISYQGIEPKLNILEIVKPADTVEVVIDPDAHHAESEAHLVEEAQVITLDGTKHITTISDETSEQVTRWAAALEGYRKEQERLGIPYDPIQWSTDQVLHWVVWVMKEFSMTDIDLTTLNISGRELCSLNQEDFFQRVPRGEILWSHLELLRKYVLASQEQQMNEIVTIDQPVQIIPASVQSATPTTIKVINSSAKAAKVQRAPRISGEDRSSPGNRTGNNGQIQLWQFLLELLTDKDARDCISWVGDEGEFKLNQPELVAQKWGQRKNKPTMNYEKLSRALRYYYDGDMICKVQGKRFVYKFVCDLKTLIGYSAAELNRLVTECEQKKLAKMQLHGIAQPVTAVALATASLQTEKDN
Summary of the method: as §1

ELK4 = molecular target: T4, ELK4 (Homo sapiens, UniProt P28324-2 1-405)
T4 sequence: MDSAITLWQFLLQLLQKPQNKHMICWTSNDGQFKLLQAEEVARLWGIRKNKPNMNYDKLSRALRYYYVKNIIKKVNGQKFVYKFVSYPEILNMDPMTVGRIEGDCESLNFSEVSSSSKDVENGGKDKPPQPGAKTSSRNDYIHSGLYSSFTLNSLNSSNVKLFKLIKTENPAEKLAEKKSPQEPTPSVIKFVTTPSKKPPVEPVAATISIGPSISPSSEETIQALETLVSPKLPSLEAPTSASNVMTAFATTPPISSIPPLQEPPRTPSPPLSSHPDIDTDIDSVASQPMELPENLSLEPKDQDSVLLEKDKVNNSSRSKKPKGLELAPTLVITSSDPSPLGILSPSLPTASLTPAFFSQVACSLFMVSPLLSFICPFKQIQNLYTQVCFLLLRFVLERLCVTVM
Summary of the method: as §1

SPI1 = SPI1 (Homo sapiens, UniProt P17947 1-270)
Summary of the method: as §1

ELF3 = molecular target: T5, ELF3 (Homo sapiens, UniProt P78545 1-371)
T5 sequence: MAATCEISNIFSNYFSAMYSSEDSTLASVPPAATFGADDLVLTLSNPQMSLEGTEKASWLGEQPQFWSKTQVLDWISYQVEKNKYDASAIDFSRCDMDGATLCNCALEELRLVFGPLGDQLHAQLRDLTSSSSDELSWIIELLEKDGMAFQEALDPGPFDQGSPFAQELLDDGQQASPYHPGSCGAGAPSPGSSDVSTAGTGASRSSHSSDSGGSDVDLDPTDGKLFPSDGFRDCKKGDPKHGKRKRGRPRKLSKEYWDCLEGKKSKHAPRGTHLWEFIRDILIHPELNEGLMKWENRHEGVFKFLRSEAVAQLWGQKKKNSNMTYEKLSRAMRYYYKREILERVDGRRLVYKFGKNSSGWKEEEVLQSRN
Summary of the method: as §1

ETV1 = ETV1 (Homo sapiens, UniProt P50549 1-477)
Summary of the method: as §1

ELF5 = molecular target: T6, ELF5 (Homo sapiens, UniProt Q9UKW6-2 1-255)
T6 sequence: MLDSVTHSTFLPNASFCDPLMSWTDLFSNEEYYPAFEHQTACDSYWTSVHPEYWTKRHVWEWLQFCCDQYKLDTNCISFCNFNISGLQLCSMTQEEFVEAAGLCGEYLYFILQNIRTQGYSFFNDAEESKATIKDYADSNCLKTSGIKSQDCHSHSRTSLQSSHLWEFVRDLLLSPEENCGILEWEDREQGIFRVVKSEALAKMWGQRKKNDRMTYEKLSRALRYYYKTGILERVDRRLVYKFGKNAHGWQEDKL
Summary of the method: as §1

ETV3 = molecular target: T7, ETV3 (Homo sapiens, UniProt P41162-2 1-143)
T7 sequence: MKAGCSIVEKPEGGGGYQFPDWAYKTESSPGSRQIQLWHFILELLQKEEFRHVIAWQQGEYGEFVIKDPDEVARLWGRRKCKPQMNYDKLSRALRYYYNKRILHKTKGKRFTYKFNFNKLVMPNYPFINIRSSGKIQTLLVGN
Summary of the method: as §1

ERG = molecular target: T8, ERG (Homo sapiens, UniProt P11308 1-479)
T8 sequence: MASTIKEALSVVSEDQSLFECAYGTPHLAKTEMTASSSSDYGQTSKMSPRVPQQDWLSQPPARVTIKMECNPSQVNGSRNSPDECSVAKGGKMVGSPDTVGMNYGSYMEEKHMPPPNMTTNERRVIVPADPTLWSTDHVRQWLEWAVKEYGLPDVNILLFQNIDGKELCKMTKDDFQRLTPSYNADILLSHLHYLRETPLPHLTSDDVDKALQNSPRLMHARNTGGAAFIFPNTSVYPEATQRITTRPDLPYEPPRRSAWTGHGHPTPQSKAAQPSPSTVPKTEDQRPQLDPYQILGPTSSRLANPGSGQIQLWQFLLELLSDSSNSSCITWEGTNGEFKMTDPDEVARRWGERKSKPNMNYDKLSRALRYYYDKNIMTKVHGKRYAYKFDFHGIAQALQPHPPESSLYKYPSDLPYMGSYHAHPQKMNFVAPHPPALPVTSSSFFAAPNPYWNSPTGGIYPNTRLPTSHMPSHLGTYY
Summary of the method: as §1

ETS2 = molecular target: T9, ETS2 (Homo sapiens, UniProt P15036 1-469)
T9 sequence: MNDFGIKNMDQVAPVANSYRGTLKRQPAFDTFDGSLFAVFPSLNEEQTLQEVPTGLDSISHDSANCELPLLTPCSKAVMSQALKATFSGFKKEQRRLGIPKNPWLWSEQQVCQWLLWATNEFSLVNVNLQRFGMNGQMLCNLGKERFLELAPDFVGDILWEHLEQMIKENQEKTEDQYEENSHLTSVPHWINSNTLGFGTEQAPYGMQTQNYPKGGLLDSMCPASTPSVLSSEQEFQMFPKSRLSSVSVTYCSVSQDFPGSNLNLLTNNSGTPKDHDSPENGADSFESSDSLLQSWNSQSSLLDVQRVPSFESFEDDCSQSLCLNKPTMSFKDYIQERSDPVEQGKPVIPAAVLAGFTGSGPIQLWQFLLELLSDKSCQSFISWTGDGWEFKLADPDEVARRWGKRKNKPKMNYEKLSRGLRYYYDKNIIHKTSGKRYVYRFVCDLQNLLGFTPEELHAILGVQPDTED
Summary of the method: as §1

ETV1, sequence (P50549 whole entry): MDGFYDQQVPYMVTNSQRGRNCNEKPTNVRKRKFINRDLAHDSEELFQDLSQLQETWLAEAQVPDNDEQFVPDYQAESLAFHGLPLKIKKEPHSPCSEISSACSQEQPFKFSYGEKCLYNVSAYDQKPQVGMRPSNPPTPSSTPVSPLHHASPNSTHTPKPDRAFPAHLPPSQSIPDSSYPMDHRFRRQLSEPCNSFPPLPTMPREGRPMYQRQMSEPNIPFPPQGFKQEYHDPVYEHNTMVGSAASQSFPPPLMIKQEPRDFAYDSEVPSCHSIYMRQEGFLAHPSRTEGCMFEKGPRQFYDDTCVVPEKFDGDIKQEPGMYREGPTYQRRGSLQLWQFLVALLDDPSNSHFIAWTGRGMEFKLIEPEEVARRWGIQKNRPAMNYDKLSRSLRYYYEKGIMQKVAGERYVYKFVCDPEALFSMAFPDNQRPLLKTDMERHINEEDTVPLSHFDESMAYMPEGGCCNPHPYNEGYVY
CRX, sequence (O43186 whole entry): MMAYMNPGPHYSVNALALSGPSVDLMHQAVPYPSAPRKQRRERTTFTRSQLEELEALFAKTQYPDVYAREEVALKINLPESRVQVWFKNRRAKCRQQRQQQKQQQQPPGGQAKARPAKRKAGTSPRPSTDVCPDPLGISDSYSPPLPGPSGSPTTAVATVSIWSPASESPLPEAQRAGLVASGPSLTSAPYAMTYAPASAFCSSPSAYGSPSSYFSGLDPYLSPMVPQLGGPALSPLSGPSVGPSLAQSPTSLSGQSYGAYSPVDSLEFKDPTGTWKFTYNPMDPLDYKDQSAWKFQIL

Q: TAAGGC was tested. Which binding signal (SPIC) did it give?
A: 1.02 fold enrichment (6-mer frequency, TF over GST control)

Q: What about the binding signal (CRX) of the same sequence?
A: 1.52 fold enrichment (6-mer frequency, TF over GST control)

Q: With AGCATG as the sequence, how does the binding signal (SPIC) read?
A: 1.07 fold enrichment (6-mer frequency, TF over GST control)

Q: What about the binding signal (ETV3L) of the same sequence?
A: 1.02 fold enrichment (6-mer frequency, TF over GST control)

Q: How did the binding signal (GABPA) turn out when TGGCGC was run?
A: 1.02 fold enrichment (6-mer frequency, TF over GST control)

Q: What about the binding signal (SPIC) of the same sequence?
A: 1.1 fold enrichment (6-mer frequency, TF over GST control)

Q: And the binding signal (ELK4)?
A: 1.06 fold enrichment (6-mer frequency, TF over GST control)

Q: What does the source list for ATGAGG?
A: binding signal (GABPA): 1.03 fold enrichment (6-mer frequency, TF over GST control); binding signal (SPI1): 1.4 fold enrichment (6-mer frequency, TF over GST control); binding signal (SPIC): 1.06 fold enrichment (6-mer frequency, TF over GST control); binding signal (ELF3): 1.17 fold enrichment (6-mer frequency, TF over GST control); binding signal (ETV1): 1.01 fold enrichment (6-mer frequency, TF over GST control); binding signal (ELF5): 1.11 fold enrichment (6-mer frequency, TF over GST control); binding signal (ETV3): 1.01 fold enrichment (6-mer frequency, TF over GST control)

Q: What does the source list for CGTCAT?
A: binding signal (GABPA): 1.03 fold enrichment (6-mer frequency, TF over GST control); binding signal (ERG): 1.02 fold enrichment (6-mer frequency, TF over GST control); binding signal (SPIC): 1.05 fold enrichment (6-mer frequency, TF over GST control); binding signal (ELK4): 1.09 fold enrichment (6-mer frequency, TF over GST control); binding signal (ETV1): 1.09 fold enrichment (6-mer frequency, TF over GST control); binding signal (ETS2): 1.03 fold enrichment (6-mer frequency, TF over GST control)
